The source of these data is PubChem BioAssay (NCATS).

Experiment [1] can be described thus: S16 Schwann cell PMP22 intronic element firefly luciferase assay (AID 624032). Note: nearly all actives have a fitted effect of over 30% in size. Note: potency is the fitted concentration of half-maximal effect. The method, boiled down:
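Rat S16 Schwann cells stably carrying a PMP22 intronic element-driven Fluc reporter were seeded overnight, then exposed to compounds for 24 h at 37 °C. Luminescence was normalized to PTC124 (positive control) and DMSO (0% activity).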

In experiment [2] the test system is 7G8. Description: qHTS profiling for inhibitors of Plasmodium falciparum proliferation (AID 504749). Note: nearly all actives have a fitted effect of over 60% in size. Note: potency is the fitted concentration of half-maximal effect. The following applies: P. falciparum in erythrocytes, SYBR Green DNA, 72 h; series mostly up to 12.8 µM. In outline: (§1)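 Quantitative HTS: compounds pinned into medium, infected erythrocytes added (0.3% parasitemia, 2.5% hematocrit), 72 h culture at 37 C under 5% CO2. Saponin/Triton lysis with SYBR Green I, overnight RT, then fluorescence read.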
Background: Quantitative high-throughput screening tests each substance at several concentrations.

Experiment [3] relates to CP237. The experiment is described as above. The following applies: P. falciparum in erythrocytes, SYBR Green DNA, 72 h; series mostly up to 12.8 µM. In outline:
as §1

Experiment [4] deals with CP260. Described as above. The following applies: P. falciparum in erythrocytes, SYBR Green DNA, 72 h; series mostly up to 12.8 µM. The method, boiled down: as §1
Experiment [5] has as its system CP291. Described as above. The following applies: P. falciparum in erythrocytes, SYBR Green DNA, 72 h; series mostly up to 12.8 µM. In outline:
as §1

Experiment [6] relates to CP335. Described as above. The following applies: P. falciparum in erythrocytes, SYBR Green DNA, 72 h; series mostly up to 12.8 µM. The method, boiled down: as §1
The subject of experiment [7] is DIV14. The description is as above. The following applies: P. falciparum in erythrocytes, SYBR Green DNA, 72 h; series mostly up to 12.8 µM. The method, boiled down:
as §1

The test system of experiment [8] is GB4. The experiment is described as above. The following applies: P. falciparum in erythrocytes, SYBR Green DNA, 72 h; series mostly up to 12.8 µM. In outline:
as §1

The subject of experiment [9] is HB3. The experiment is described as above. The following applies: P. falciparum in erythrocytes, SYBR Green DNA, 72 h; series mostly up to 12.8 µM. The method, boiled down: as §1
For experiment [10], the system named is ICS. The experiment is described as above. The following applies: P. falciparum in erythrocytes, SYBR Green DNA, 72 h; series mostly up to 12.8 µM. The method, boiled down: as §1
In experiment [11] the test system is P94_40. Described as above. The following applies: P. falciparum in erythrocytes, SYBR Green DNA, 72 h; series mostly up to 12.8 µM. In outline: as §1
In experiment [12] the test system is PC26. Described as above. The following applies: P. falciparum in erythrocytes, SYBR Green DNA, 72 h; series mostly up to 12.8 µM. In outline:
as §1

Experiment [13] relates to W2. The description is as above. The following applies: P. falciparum in erythrocytes, SYBR Green DNA, 72 h; series mostly up to 12.8 µM. In outline: as §1
Experiment [14] addresses Cytochrome P450 2C9 (Homo sapiens) (UniProt P11712). Description: qHTS Assay for Inhibitors and Substrates of Cytochrome P450 2C9 (AID 883). Note: nearly all actives have a fitted effect of over 60% in size. Note: potency is the fitted concentration of half-maximal effect. In outline:
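Human CYP2C9 (10nM) hydroxylated Luciferin-H (100uM, at its KM) to luciferin in 25mM KPO4. Compound was preincubated 10 min at 37C, then NADPH regeneration started a 60 min reaction at 37C. Luminescence was read after detection reagent, normalized to 57uM sulphaphenazole.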

Experiment [15] has as its target Cytochrome P450 3A4 (Homo sapiens) (UniProt P08684). Description: qHTS Assay for Inhibitors and Substrates of Cytochrome P450 3A4 (AID 884). Note: potency is the fitted concentration of half-maximal effect; nearly all actives have a fitted effect of over 50% in size. The method, boiled down: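 Luminescent readout of luciferin produced by CYP3A4 (20 nM) dealkylation of Luciferin-PPXE, 25 uM (its KM). NADPH-driven reaction ran 60 min at RT after 10 min compound preincubation; data scaled to 57 uM ketoconazole as 100% inhibition.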

Experiment [16] addresses Cytochrome P450 2D6 (Homo sapiens) (UniProt P10635). Description: qHTS Assay for Inhibitors and Substrates of Cytochrome P450 2D6 (AID 891). Note: potency is the fitted concentration of half-maximal effect; nearly all actives have a fitted effect of over 60% in size. In outline:
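Luminescent read-out of luciferin formed by 5 nM human CYP2D6 demethylating 30 uM Luciferin-ME EGE (Km level) over 60 min at room temperature after NADPH regeneration addition. Data normalized to full inhibition by 1.43 uM quinidine.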

Experiment [17] addresses Cytochrome P450 2C19 (Homo sapiens) (UniProt P33261). Description: qHTS Assay for Inhibitors and Substrates of Cytochrome P450 2C19 (AID 899). Note: nearly all actives have a fitted effect of over 60% in size. Note: potency is the fitted concentration of half-maximal effect. The method, boiled down:
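Human CYP2C19 (5nM) with Luciferin-H EGE at 10uM (its KM) in 50mM KPO4 was preincubated with compound for 10 min at 37C. NADPH regeneration started a 60 min 37C reaction. Luciferin was read by luminescence, normalized to 57uM ketoconazole.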

Experiment [18] addresses ATP-dependent 6-phosphofructokinase (Trypanosoma brucei brucei) (UniProt O15648). Description: qHTS Assay to Find Inhibitors of T. brucei phosphofructokinase: hit validation (AID 492961).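 Note: luminescence reports ADP formed as PFK phosphorylates fructose-6-phosphate with ATP.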 The method, boiled down:
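PFK 1.25 nM, F6P 0.5 mM, ATP 0.1 mM, MgCl2 5 mM, 0.1 M TEA pH 8.0, Tween20 0.01%, BSA 0.1%; 45 min RT. ADP-Glo two-step detection, luminescence. qHTS titration; curve fitting with curve-class categorization.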

The test system of experiment [19] is DFO2036. Description: qHTS profiling for inhibitors of Plasmodium falciparum proliferation (AID 504749). Note: nearly all actives have a fitted effect of over 60% in size. Note: potency is the fitted concentration of half-maximal effect. The following applies: P. falciparum in erythrocytes, SYBR Green DNA, 72 h; series mostly up to 12.8 µM. The method, boiled down: as §1
For experiment [20], the target named is Cytochrome P450 3A4 (Homo sapiens) (UniProt P08684). Description: qHTS Assay for Activators of Cytochrome P450 3A4 (AID 885). Note: nearly all actives have a fitted effect of over 65% in size. In outline:
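Activators are scored by enhanced luminescence from CYP3A4 conversion of luciferin-PPXE (25uM, equal to KM) to luciferin, after 60 min at RT with an NADPH-regenerating system.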

The structures appear in SMILES notation. Values without a mark were called inactive. Records with an inconclusive call do not appear. The source made the active and inactive calls. Calls come from the whole dose curve; as a rule, active = well fitted curve in the direction sought with a large enough effect; inconclusive = small, poorly fitted or top-dose-only effect, or another doubt; inactive = no such curve, though single readings can be large; an effect the other way counts as inactive or inconclusive.

Sequence of Cytochrome P450 3A4 (Homo sapiens) (P08684 whole entry, looked up): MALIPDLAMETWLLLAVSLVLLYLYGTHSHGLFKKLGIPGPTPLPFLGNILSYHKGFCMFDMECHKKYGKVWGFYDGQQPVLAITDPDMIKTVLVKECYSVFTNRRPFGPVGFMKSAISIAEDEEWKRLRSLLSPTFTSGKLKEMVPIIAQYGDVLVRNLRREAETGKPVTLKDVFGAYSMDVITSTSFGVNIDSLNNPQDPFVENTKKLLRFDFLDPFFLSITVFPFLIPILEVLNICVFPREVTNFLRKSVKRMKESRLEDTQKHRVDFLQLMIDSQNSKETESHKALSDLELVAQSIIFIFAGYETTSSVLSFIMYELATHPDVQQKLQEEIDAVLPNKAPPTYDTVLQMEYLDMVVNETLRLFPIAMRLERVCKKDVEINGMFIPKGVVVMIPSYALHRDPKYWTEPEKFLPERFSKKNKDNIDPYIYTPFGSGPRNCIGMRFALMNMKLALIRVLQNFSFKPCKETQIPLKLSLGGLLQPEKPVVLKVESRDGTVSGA
Sequence of ATP-dependent 6-phosphofructokinase (Trypanosoma brucei brucei) (O15648 whole entry, looked up): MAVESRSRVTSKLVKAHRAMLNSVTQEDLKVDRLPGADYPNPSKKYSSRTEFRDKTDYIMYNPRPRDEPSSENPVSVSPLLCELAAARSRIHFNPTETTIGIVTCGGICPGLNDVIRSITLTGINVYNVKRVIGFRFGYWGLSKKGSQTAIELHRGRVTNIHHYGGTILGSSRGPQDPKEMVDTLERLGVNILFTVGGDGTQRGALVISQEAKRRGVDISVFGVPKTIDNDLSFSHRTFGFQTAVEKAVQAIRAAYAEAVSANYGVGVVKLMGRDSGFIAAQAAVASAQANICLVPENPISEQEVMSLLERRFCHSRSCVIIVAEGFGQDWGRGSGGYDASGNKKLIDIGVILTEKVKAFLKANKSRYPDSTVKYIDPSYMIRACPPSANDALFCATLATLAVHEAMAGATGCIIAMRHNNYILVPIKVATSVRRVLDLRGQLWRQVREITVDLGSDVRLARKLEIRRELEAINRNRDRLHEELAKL
Sequence of Cytochrome P450 2C9 (Homo sapiens) (P11712 whole entry, looked up): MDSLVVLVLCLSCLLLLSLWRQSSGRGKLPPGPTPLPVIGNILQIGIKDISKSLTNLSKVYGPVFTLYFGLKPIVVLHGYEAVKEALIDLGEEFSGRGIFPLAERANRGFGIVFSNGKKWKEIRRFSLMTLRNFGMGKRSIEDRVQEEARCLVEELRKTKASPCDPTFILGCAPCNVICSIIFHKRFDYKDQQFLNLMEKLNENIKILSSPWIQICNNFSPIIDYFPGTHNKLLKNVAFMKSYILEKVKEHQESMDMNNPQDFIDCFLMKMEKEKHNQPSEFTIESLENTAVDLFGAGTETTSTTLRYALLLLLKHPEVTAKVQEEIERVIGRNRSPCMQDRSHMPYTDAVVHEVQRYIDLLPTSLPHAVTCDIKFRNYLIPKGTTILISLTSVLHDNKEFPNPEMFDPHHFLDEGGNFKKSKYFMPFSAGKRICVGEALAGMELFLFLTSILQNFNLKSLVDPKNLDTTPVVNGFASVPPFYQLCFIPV
Sequence of Cytochrome P450 2C19 (Homo sapiens) (P33261 whole entry, looked up): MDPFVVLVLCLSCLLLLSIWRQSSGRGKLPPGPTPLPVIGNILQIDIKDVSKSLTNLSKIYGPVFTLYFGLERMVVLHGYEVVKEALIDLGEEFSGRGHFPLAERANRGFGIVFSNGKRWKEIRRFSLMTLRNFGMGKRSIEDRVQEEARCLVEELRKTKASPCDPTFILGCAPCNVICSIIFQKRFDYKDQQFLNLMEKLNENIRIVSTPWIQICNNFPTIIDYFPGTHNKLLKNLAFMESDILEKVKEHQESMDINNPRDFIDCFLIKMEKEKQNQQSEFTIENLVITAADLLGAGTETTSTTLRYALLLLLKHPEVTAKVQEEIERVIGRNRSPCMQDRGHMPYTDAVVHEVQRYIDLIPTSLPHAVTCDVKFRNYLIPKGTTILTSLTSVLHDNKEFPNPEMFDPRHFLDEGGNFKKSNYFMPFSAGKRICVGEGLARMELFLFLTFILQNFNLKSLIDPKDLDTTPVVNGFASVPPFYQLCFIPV
Sequence of Cytochrome P450 2D6 (Homo sapiens) (P10635 whole entry, looked up): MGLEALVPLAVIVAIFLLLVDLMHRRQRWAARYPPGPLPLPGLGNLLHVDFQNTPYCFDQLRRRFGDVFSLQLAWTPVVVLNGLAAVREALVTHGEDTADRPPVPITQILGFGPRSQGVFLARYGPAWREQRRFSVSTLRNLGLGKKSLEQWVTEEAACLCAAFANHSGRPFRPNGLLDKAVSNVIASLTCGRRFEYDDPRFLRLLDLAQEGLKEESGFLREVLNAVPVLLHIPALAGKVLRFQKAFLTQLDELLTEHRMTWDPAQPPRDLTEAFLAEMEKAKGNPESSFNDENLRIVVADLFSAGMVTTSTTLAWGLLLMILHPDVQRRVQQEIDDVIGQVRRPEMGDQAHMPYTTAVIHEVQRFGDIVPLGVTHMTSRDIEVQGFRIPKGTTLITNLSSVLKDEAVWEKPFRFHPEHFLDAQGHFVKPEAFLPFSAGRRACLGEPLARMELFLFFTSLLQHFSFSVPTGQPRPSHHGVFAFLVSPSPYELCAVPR

Consider `Cc1ccc(S(=O)(=O)NC(=O)NN2C[C@H]3CCC[C@@H]3C2)cc1`, for which the Potency result in experiment [1], in experiment [2], in [3], in [4], in experiment [5] and in experiment [6] was “inactive” each time. Besides, the Potency result in experiment [7], in experiment [8], in experiment [9], in experiment [10], in [11] and in experiment [12] was “inactive” each time. In addition, the Potency result in experiment [13] is “inactive”.
As to `Clc1ccc([C@H](Cn2ccnc2)OCc2csc3c(Cl)cccc23)c(Cl)c1`, the Potency is 0.316 µM (active) in [14]; 0.794 µM (active) in [15]; 5.01 µM (active) in experiment [16]; 0.251 µM (active) in [17]; 1.41 µM (active) in experiment [2]; 3.16 µM (active) in [3]. The Potency in experiment [7] is 5.1 µM (active); in experiment [8], 5.1 µM (active); in experiment [10], 2 µM (active); in experiment [11], 3.55 µM (active); in experiment [12], 6.42 µM (active); in experiment [13], 2.28 µM (active). Moreover, the result in experiment [18] was inactive.
For the compound `NC(=O)c1cc[n+](CC2=C(C(=O)[O-])N3C(=O)[C@@H](NC(=O)Cc4cccs4)[C@@H]3SC2)cc1`, the result in experiment [18] was inactive. The Potency entry in experiment [3], in experiment [4], in [6], in [19], in experiment [7] and in [8] was “inactive” each time. The Potency entry in experiment [9], in [10], in [11], in [12] and in experiment [13] was “inactive” throughout.
For `C[C@@]12CC[C@H]3[C@@H](CCC4=CC(=O)CC[C@]43C)[C@H]1CC[C@H]2C(=O)CO`, the result in experiment [18] was inactive. The Potency entry in [1], in experiment [2], in [3], in experiment [4], in experiment [5] and in experiment [6] was “inactive” in each case. For the same compound, the Potency result in [8], in [9], in [12] and in experiment [13] was “inactive” in each case. The Potency in experiment [10] was 3.55 µM (active).
With `CCCC[C@H](CC)CN1CN(C[C@@H](CC)CCCC)CC(C)(N)C1`, the Potency in experiment [16] was 1.26 µM (active); in experiment [4] it was 3.55 µM (active); in experiment [10], 4.47 µM (active). Further, the compound was classed as inactive in [18]. Also, the Potency result in experiment [1], in experiment [5], in experiment [6], in experiment [7], in [8] and in experiment [9] was “inactive” each time. The Potency result in [11] and in [12] was “inactive” in each case.
As for `COc1c(O[C@H]2O[C@@H](CO)[C@@H](O)[C@@H](O)[C@@H]2O)cc2c(c1OC)-c1ccc(SC)c(=O)cc1[C@H](NC(C)=O)CC2`, the compound was classed as inactive in [18]. Moreover, the Potency result in experiment [2], in experiment [3], in experiment [5], in experiment [6], in experiment [19] and in experiment [7] was “inactive” each time. The Potency entry in experiment [8], in experiment [9], in [10], in [11], in experiment [12] and in experiment [13] was “inactive” in each case.
Consider `NCc1ccccc1CC(=O)N[C@@H]1C(=O)N2C(C(=O)O)=C(CSc3nnnn3CC(=O)O)CS[C@@H]12`, for which the compound was classed as inactive in experiment [18]. In addition, the Potency entry in experiment [1], in [2], in [3], in experiment [4], in experiment [5] and in [6] was “inactive” throughout. The Potency result in [7], in experiment [8], in experiment [9], in [10], in experiment [11] and in [12] was “inactive” throughout. The Potency result in [13] is “inactive”.
As for `Nc1ccn([C@@H]2CC[C@H](CO)O2)c(=O)n1`, in experiment [14], the Potency entry was “inactive”.
As to `C[C@@]12C=CC(=O)C=C1CC[C@@H]1[C@@H]2[C@H](O)C[C@]2(C)[C@@H]1CC[C@]2(O)C(=O)CO`, in experiment [17], the Potency entry was “inactive”.
Regarding `C#C[C@@]1(O)CC[C@@H]2[C@@H]3CCC4=CC(=O)CC[C@@H]4[C@H]3CC[C@]21C`, in experiment [17], the Potency was 5.01 µM (active).
Take `CCOC(=O)C1=C(C)NC(C)=C(C(=O)OC)[C@@H]1c1cccc([N+](=O)[O-])c1`: the Potency in [14] is 0.316 µM (active); in experiment [17], 0.126 µM (active). Moreover, the Potency entry in [20] is “inactive”.
For `C=CC1=C(C(=O)O)N2C(=O)[C@@H](NC(=O)/C(=N\OCC(=O)O)c3csc(N)n3)[C@@H]2SC1`, the Potency entry in experiment [1], in experiment [2], in experiment [3], in [4], in experiment [5] and in experiment [6] was “inactive” each time. The Potency result in experiment [7], in experiment [8], in experiment [9], in experiment [10], in experiment [11] and in [12] was “inactive” in each case. In addition, the Potency entry in experiment [13] was “inactive”.
`C[C@H](N[C@@H](C)COc1ccccc1)[C@H](O)c1ccc(O)cc1`: the Potency in experiment [16] is 0.316 µM (active); in [1], 1.55 µM (active); in [3], 3.55 µM (active); in [13] it was 4.55 µM (active). Besides, the Potency result in [2], in [4], in [5], in [6], in [19] and in experiment [9] was “inactive” each time. Besides, the Potency entry in experiment [10], in experiment [11] and in experiment [12] was “inactive” throughout.
Regarding `CC(C)NC[C@H]1CCc2cc(CO)c([N+](=O)[O-])cc2N1`, the compound was called inactive in experiment [18]. Besides, the Potency result in experiment [1], in experiment [2], in experiment [3], in experiment [4], in experiment [5] and in [6] was “inactive” in each case. Besides, the Potency result in experiment [19], in [7], in [8], in [9], in [10] and in experiment [11] was “inactive” throughout. Moreover, the Potency result in experiment [12] and in experiment [13] was “inactive” each time.
`CCOC(=O)O[C@]1(C(=O)COC(=O)CC)CC[C@@H]2[C@@H]3CCC4=CC(=O)C=C[C@@]4(C)[C@H]3[C@H](O)C[C@]21C`: the Potency result in experiment [20], in [1], in experiment [2], in [3], in experiment [4] and in experiment [5] was “inactive” in each case. For the same compound, the Potency entry in [6], in experiment [19], in experiment [7], in [8], in experiment [9] and in experiment [10] was “inactive” throughout. The Potency entry in [11] and in experiment [12] was “inactive” throughout. In experiment [18], the outcome was inactive.
Turning to `OCCN1CCN(CCC=C2c3ccccc3Sc3ccc(Cl)cc32)CC1`, the Potency result in experiment [20] and in [1] was “inactive” throughout. For the same compound, the compound was classed as inactive in [18]. Besides, the Potency was 3.16 µM (active) in experiment [2], 4.05 µM (active) in experiment [8], 4.47 µM (active) in [10] and 0.721 µM (active) in experiment [13].
